The source made the active and inactive calls.
Assays:
[1] = small molecules captured by biotinylated probe aFSTL3 – biochemical, small-molecule microarray, fluorescence 635/667, stem cell growth factor project, primary screen (AID 1064); conditions: higher = more signal;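 also: measures binding of the biotinylated anti-FSTL3 antibody to printed compounds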
[2] = binders from COS7 lysate, DM2A8 probe, primary screen, torsin A project, cell lysate, small-molecule microarray, fluorescence 635/667 (AID 1065); conditions: higher = more signal, COS7 lysate expressing mutant human TOR1A
[3] = small molecules captured by biotinylated probe aFGF2 – biochemical, small-molecule microarray, fluorescence 635/667, stem cell growth factor project, primary screen (AID 1067); conditions: higher = more signal;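 also: measures binding of biotinylated aFGF2 protein to printed compounds on slides; z-score merges feature fluorescence and signal-to-noise across triplicate slides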
[4] = small molecules captured by biotinylated probe aFGF10 – biochemical, small-molecule microarray, fluorescence 635/667, stem cell growth factor project, primary screen (AID 1071); conditions: higher = more signal;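 also: score merges 667 nm spot intensity and signal to noise from triplicate slides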
[5] = biological target: Neurogenic locus notch homolog protein 2 (Homo sapiens) (UniProt Q04721); experiment: small molecules binding Notch2 protein – biochemical, small-molecule microarray, 635 nm fluorescence, stem cell growth factors, primary screen (AID 1073); conditions: higher = more signal
[6] = biological target: Pro-neuregulin-1, membrane-bound isoform (Homo sapiens) (UniProt Q02297); experiment: small molecules binding neuregulin-1 protein – biochemical, small-molecule microarray, fluorescence 635/667, psychiatric disease protein project, primary screen (AID 1075); conditions: NRG1 binding, 635 nm fluorescence, higher = more signal;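 also: score combines 667 nm spot fluorescence with signal to noise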
[7] = tested on: Neuregulin-1 EGF-like domain; experiment: small molecules binding NRG1 EGF domain – biochemical, small-molecule microarray, 635 nm fluorescence, primary screen (AID 1081); conditions: higher = more signal;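 also: binding of the protein to compounds printed on small-molecule microarray slides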
[8] = FRG1 expression reporter modulators in myotubes – cell-based, C2C12 myotubes, firefly/Renilla luciferase, luminescence, FRG1 inhibition for FSHD, primary screen (AID 1084); conditions: FRG1 promoter luciferase, higher = more signal, called active from +8 up or from −8 down
[9] = small molecules captured by biotinylated probe aFST – biochemical, small-molecule microarray, fluorescence 635/667, stem cell growth factor project, primary screen (AID 1086); conditions: higher = more signal;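 also: score merges 667 nm fluorescence with signal-to-noise of each printed compound spot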
[10] = binders of probe aHhip on microarray, primary screen, stem cell growth factor project, biochemical, small-molecule microarray, fluorescence 635/667 (AID 1087); conditions: higher = more signal;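 also: score merges spot fluorescence at 667nm with spot signal to noise ratio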

Sequence of Neurogenic locus notch homolog protein 2 (Homo sapiens) (Q04721 whole entry, looked up, canonical isoform): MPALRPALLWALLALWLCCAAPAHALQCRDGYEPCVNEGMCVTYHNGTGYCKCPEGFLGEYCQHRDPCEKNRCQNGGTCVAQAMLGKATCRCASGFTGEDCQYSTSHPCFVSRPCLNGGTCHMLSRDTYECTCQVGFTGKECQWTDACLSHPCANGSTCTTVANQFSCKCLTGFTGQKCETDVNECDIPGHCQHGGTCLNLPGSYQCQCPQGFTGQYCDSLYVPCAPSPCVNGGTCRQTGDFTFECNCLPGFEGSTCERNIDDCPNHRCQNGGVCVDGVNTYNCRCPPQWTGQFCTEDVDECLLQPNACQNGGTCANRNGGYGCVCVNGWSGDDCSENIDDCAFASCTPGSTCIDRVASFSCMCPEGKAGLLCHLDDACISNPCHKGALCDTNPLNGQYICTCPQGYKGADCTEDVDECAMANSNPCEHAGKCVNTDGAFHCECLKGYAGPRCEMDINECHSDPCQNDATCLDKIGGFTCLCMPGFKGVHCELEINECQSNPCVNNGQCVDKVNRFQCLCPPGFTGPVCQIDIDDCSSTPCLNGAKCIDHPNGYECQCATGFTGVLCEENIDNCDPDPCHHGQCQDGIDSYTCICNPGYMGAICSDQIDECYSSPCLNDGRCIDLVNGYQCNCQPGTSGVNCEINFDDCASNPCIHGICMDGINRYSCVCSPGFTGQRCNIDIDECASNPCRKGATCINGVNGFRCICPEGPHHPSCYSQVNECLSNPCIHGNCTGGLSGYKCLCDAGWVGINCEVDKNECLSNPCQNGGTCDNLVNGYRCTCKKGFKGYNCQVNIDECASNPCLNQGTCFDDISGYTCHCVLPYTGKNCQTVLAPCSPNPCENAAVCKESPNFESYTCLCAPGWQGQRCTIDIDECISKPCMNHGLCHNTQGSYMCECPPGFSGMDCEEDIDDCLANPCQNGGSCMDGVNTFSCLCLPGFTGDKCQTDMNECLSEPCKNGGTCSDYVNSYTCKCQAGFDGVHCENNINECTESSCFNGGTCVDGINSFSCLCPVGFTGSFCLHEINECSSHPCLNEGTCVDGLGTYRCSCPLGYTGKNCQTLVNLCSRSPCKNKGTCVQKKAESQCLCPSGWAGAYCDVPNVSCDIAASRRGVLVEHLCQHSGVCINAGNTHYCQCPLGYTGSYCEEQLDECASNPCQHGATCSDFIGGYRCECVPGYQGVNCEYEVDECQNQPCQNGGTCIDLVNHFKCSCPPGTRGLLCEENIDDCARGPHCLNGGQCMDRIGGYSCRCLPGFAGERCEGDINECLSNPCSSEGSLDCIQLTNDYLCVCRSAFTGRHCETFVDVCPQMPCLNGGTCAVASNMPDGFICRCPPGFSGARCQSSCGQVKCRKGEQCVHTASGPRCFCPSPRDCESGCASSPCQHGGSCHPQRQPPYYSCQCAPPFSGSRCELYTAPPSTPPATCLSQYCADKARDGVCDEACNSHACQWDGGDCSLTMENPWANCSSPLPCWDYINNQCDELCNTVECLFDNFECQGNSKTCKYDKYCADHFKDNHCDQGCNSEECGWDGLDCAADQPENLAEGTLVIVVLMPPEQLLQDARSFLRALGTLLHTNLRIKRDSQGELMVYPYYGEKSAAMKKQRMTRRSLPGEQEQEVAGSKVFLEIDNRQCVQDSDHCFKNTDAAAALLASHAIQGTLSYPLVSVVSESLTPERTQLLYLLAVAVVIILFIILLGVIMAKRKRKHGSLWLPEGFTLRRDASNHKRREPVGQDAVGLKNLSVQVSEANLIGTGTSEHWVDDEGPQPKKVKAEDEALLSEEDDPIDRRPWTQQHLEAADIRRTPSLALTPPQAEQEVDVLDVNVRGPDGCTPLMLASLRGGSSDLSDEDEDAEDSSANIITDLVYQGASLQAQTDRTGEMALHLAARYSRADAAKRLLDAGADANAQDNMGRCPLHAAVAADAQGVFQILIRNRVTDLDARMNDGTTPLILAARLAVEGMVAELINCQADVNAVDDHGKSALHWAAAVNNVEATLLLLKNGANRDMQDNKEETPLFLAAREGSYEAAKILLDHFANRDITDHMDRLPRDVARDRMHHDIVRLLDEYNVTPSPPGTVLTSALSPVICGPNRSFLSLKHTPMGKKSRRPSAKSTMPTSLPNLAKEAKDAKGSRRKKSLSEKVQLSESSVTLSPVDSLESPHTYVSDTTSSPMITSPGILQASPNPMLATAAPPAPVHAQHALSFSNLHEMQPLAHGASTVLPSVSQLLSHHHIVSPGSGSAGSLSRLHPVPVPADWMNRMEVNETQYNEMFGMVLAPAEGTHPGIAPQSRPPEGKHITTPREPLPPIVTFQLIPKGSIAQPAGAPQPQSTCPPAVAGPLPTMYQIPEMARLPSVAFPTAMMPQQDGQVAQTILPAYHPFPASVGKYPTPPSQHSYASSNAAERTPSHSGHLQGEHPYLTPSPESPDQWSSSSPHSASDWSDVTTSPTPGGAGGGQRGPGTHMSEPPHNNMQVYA
Sequence of Pro-neuregulin-1, membrane-bound isoform (Homo sapiens) (Q02297 whole entry, looked up, the tested form may be a part, canonical isoform): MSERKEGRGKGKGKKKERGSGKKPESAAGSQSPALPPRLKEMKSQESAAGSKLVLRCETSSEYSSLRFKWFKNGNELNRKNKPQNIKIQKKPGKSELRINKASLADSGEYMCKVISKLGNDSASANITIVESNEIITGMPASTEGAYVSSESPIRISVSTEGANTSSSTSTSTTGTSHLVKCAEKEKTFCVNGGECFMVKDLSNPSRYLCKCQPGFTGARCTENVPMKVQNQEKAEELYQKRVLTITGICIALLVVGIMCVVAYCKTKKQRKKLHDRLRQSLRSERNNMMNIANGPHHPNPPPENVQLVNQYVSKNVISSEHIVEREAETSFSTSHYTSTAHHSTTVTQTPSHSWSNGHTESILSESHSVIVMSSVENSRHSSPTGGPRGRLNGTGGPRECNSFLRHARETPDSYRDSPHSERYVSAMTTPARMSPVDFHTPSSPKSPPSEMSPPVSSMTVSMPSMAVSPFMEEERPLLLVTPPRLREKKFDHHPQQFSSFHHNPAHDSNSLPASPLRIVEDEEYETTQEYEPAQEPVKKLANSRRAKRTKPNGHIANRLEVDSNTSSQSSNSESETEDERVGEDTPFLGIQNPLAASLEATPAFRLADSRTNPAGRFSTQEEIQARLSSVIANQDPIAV

Row | SMILES | composite z-score [1] | composite z-score [2] | composite z-score [3] | composite z-score [4] | composite z-score [5] | composite z-score [6] | composite z-score [7] | z-score [8] | composite z-score [9] | composite z-score [10]
1 | C=C(COC)C(=O)CC[C@@H](OC(C)=O)c1ccccc1OCCO | -0.215 | -0.0765 | -0.102 | 1.39 | -0.54 | 0.695 | 0.326 | 0.151 (inactive) | 0.406 | -0.0994
2 | CN1C(=O)C2C(C1=O)C1C=C(c3ccc(CO)cc3)C2C(C2CC2)N1C (stereo not given) | -0.23 | 0.388 | -0.0932 | 0.0656 | -0.337 | 1.16 | 0.811 | 0.0916 (inactive) | -0.176 | 0.0749
3 | NC(=O)NCC#Cc1ccc2c(c1)[C@]1(C(=O)N2)[C@H](c2ccc(OCCO)cc2)N2[C@H](c3ccccc3)[C@H](c3ccccc3)OC(=O)[C@H]2[C@@H]1C(=O)O | -0.218 | 1.36 | -0.187 | 0.23 | -0.459 | 1.68 | -0.269 | 0.542 (inactive) | 0.0897 | -0.374
4 | COc1cc(C(O)C2C=CC3C(=O)N(c4ccccc4)C(=O)C3N2Nc2ccccc2F)cc(OC)c1OC (stereo not given) | -0.0643 | 0.155 | 0.0253 | 0.935 | 1.64 | 1.93 | 1.29 | 1.26 (inactive) | 0.612 | 0.252
5 | C=C(COC)/C(=C/C[C@@H](OC(C)=O)c1ccccc1OCCO)c1cnc2ccccc2c1 | -0.0428 | 1.58 | -0.0695 | 0.339 | 1.03 | 1.23 | 1.13 | -0.305 (inactive) | 0.278 | -0.169
6 | [N-]=[N+]=Nc1ccccc1[C@H]1OC(c2ccc(OCCCO)cc2)=N[C@@]1(Cc1ccccc1)C(=O)NCC(O)CO (stereo not given in full) | 0.277 | 0.0899 | 0.0528 | 0.231 | 1.36 | 1.19 | 1.12 | 2.22 (inactive) | 1.03 | -0.0541
7 | O=C1O[C@@H](c2ccccc2)[C@@H](c2ccccc2)N2[C@@H](c3ccccc3OCCO)[C@]3(C(=O)Nc4ccc(C#CCCO)cc43)[C@@H](C(=O)NC[C@H](O)c3ccccc3)[C@H]12 | 0.13 | 1.2 | 0.277 | 0.0012 | 0.381 | 1.63 | 1.36 | -2.14 (inactive) | 0.372 | 0.192
8 | O=C1NC(=O)C2C1C=CC(C(O)c1ccc(B(O)O)cc1)N2Nc1ccc(Cl)cc1Cl (stereo not given) | -0.144 | -0.397 | -0.0095 | 0.454 | 1.11 | 1.16 | 0.955 | 0.402 (inactive) | 0.514 | -0.0645
9 | COC(=O)[C@@]1(Cc2ccccc2)[C@H]2c3cc(C(=O)N(C)C)n(CCO)c3C[C@H]2CN1C(=O)c1ccccc1 | 0.348 | 0.0312 | 0.152 | 1.14 | 1.39 | 1.93 | 1.17 | 1.27 (inactive) | 0.647 | -0.418
10 | CCOC(=O)C[C@H]1[C@H](OC(=O)Cc2ccc3c(c2)OCO3)[C@@H](NC(=O)Cc2ccc(OC)cc2)c2cc(OCCCO)ccc2N1C(=O)Cc1ccc(OC)cc1 | -0.199 | 0.225 | -0.128 | 0.209 | 0.121 | 0.007 | 0.501 | -3.1 (inactive) | 0.255 | 0.132
11 | O=C1O[C@@H](c2ccccc2)[C@@H](c2ccccc2)N2[C@@H](c3ccc(OCCO)cc3)[C@]3(C(=O)Nc4ccc(C#CC5(O)CCCCCC5)cc43)[C@@H](C(=O)Nc3nc4ccccc4s3)[C@H]12 | -0.017 | 1.17 | 0.0649 | 0.517 | 1.46 | 1.51 | 1.24 | 2.48 (inactive) | 0.397 | 0.113
12 | CC=CC(O)C1C=CC2C(=O)NC(=O)C2N1Nc1ccc(Cl)cc1Cl (stereo not given) | 0.389 | 0.453 | -0.0074 | 0.647 | 0.662 | 1.01 | 0.669 | 0.035 (inactive) | 0.114 | -0.0645
13 | CCC(CC)C(O)C1C=CC2C(=O)N(c3ccccc3)C(=O)C2N1Nc1ccccc1F (stereo not given) | -0.226 | 1.01 | -0.0222 | 0.715 | 1.48 | 1.29 | 1.38 | -0.556 (inactive) | 1 | 0.0373
14 | O=C1O[C@@H](c2ccccc2)[C@@H](c2ccccc2)N2[C@@H](c3ccc(OCCO)cc3)[C@]3(C(=O)Nc4ccc(C#CCCO)cc43)[C@@H](C(=O)O)[C@H]12 | 1.47 | 0.431 | 0.213 | 0.749 | 0.882 | 1.46 | 1.24 | -1.75 (inactive) | 1.9 | 0.102
15 | CCCCC(O)C1C=CC2C(=O)N(c3ccccc3)C(=O)C2N1Nc1ccc([N+](=O)[O-])cc1 (stereo not given) | 0.108 | 0.0331 | -0.0004 | 0.531 | 1.06 | 1.58 | 1.35 | 0.456 (inactive) | 1.27 | -0.154
16 | [N-]=[N+]=Nc1ccccc1[C@@H]1OC(c2ccc(OCCCO)cc2)=N[C@]1(Cc1ccccc1)C(=O)NCCN1CCOCC1 | -0.0258 | 2.32 | -0.001 | 0.916 | 1.21 | -0.238 | 1.33 | -0.906 (inactive) | 1.26 | 0.24
17 | CN(C)C(=O)[C@@]1(Cc2ccccc2CN=[N+]=[N-])COC(c2ccc(OCCCO)cc2)=N1 | 0.695 | -0.445 | -0.085 | -0.0663 | 0.0696 | 1.63 | 1.1 | -2.47 (inactive) | 0.681 | -0.134
18 | COCCOC(=O)N1C(=O)[C@@]2(c3cc(C#CCC(C(=O)OC)C(=O)OC)ccc31)[C@H](c1ccc(O)cc1)N1[C@H](c3ccccc3)[C@H](c3ccccc3)OC(=O)[C@H]1[C@@H]2C(=O)Nc1nc2ccccc2s1 | -0.0882 | 1.39 | 0.0001 | 0.785 | 1.27 | 1.12 | 1.27 | 0.909 (inactive) | 0.606 | 0.382
19 | CCOC(=O)C[C@H]1[C@H](OC(=O)Cc2ccc3c(c2)OCO3)[C@@H](NC(=O)c2ccc3ccccc3n2)c2cc(OCCCO)ccc2N1C(=O)Cc1ccc(OC)cc1 | -0.238 | 0.38 | -0.0785 | 0.205 | 0.761 | 1.17 | 0.38 | -0.876 (inactive) | 0.447 | -0.0994
20 | CC(C)N1C(=O)c2ccccc2[C@](C)(C(=O)NCC(F)(F)F)[C@@H]1c1ccc(CO)cc1 | 0.531 | -0.226 | -0.0698 | -1 | -0.334 | 0.583 | 0.107 | -0.229 (inactive) | -0.299 | -0.105
21 | CCCN1C(=O)[C@]2(CCC(=O)OC(C)(C)C)N=C(c3ccc(OCCCO)cc3)O[C@@H]2c2ccccc21 | 0.678 | 1.24 | -0.0136 | 0.152 | 0.399 | 0.421 | 1.07 | 0.177 (inactive) | 0.0678 | -0.0645

From PubChem BioAssay
